This note sets out measurements from PubChem BioAssay (NCI).

Some test systems named below: NCI-H23 lung; NCI-H226 lung; NCI-H322M lung; HOP-62 NSCLC; NCI-H460 lung; HOP-92 NSCLC; A549/ATCC NSCLC; 786-0 renal; COLO 205 colon; DU-145 prostate; K-562 leukemia; MALME-3M melanoma; MDA-MB-231 breast; RXF 393 renal; SF-268 CNS; SF-295 CNS; SF-539 CNS; UACC-257 melanoma; M14 melanoma.
Common to all, as to assay: NCI-60 one-dose screen, 48 h (100 = growth as untreated, 0 = no growth, -100 = all killed)
Common to all, as to conditions: 10 µM unless noted

SMILES strings stand for the structures. Compounds without any hit were thinned out: in the full panel of roughly 83,000, 20% have a hit.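 Testing used 96-well plates and a 48-hour single-concentration exposure. Example: -40 means 40% of the starting cells died.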 Values without a mark were called inactive. Activity calls are given as the source filed them. The calls were made as follows: active = growth percent below 10; inactive = the rest.

`CCOc1cc(/C=C/C(=O)C(C(=O)/C=C/c2ccc(OC(=O)CNc3nc4ccccc4[nH]3)c(OCC)c2)C(=O)CNc2nc3ccccc3[nH]2)ccc1OC(=O)CNc1nc2ccccc2[nH]1`: the growth in the assay with NCI-H23 lung is 6.88% (active); with NCI-H226 lung, -10.9% (active); in the assay with NCI-H322M lung it was 23.2%; in the assay on HOP-62 NSCLC it was 10.1%; in the assay on NCI-H460 lung, -27.3% (active); with HOP-92 NSCLC it was -13% (active). The growth was 7.62% (active) with A549/ATCC NSCLC; -47.7% (active) in the assay on 786-0 renal; -41.8% (active) with COLO 205 colon; -24.8% (active) in the assay on DU-145 prostate; -26.2% (active) in the assay on K-562 leukemia; -35.1% (active) in the assay with MALME-3M melanoma. In addition, the growth in the assay with MDA-MB-231 breast is -16.3% (active); in the assay on RXF 393 renal it was -71.4% (active); with SF-268 CNS it was 8.48% (active); in the assay on SF-295 CNS, -20.4% (active); in the assay with SF-539 CNS it was -33.4% (active); in the assay with UACC-257 melanoma, 21.1%. Moreover, in the assay with M14 melanoma, the growth is -6.17% (active).
With `N#Cc1c(-c2ccccc2)cc(-c2ccccc2)n(CC(=O)O)c1=O`, the growth is 70.2% in the assay on NCI-H23 lung; 75.2% in the assay on NCI-H226 lung; 96.9% in the assay on NCI-H322M lung; 53.8% in the assay on HOP-62 NSCLC; 40.7% with NCI-H460 lung; 61.7% in the assay with HOP-92 NSCLC. The growth in the assay with A549/ATCC NSCLC was 51.9%; with 786-0 renal, 62.9%; in the assay with COLO 205 colon, 68.4%; with DU-145 prostate it was 87.5%; in the assay on K-562 leukemia, 21.1%; in the assay on MALME-3M melanoma it was 56.2%. Moreover, the growth is 60.3% in the assay with MDA-MB-231 breast; 62.3% in the assay on RXF 393 renal; 67.2% in the assay on SF-268 CNS; 36.8% with SF-295 CNS; 66.5% in the assay with SF-539 CNS; 64.4% in the assay with UACC-257 melanoma. Also, in the assay with M14 melanoma, the growth is 26.3%.
With `CCCCCN1C(=O)CCC1=O`, the growth in the assay with NCI-H23 lung was 110%; in the assay with NCI-H226 lung, 101%; with NCI-H322M lung, 110%; with HOP-62 NSCLC it was 92.9%; in the assay with NCI-H460 lung it was 120%; in the assay with HOP-92 NSCLC, 79.3%. Also, the growth with A549/ATCC NSCLC was 99%; with 786-0 renal, 111%; in the assay with COLO 205 colon, 99.4%; in the assay with DU-145 prostate, 101%; in the assay with K-562 leukemia, 114%; in the assay on MALME-3M melanoma, 90.3%. Besides, the growth in the assay on MDA-MB-231 breast is 109%; in the assay with RXF 393 renal it was 122%; in the assay on SF-268 CNS it was 93.3%; in the assay with SF-295 CNS, 101%; with SF-539 CNS it was 102%; in the assay on UACC-257 melanoma, 99.4%. Moreover, the growth in the assay on M14 melanoma was 107%.
Take `N/C(=N\c1nc2ccccc2s1)NC(=O)Nc1ccccc1Cl`: the growth with NCI-H23 lung is 34.9%; in the assay with NCI-H226 lung, 35.3%; in the assay with NCI-H322M lung, 45%; with HOP-62 NSCLC, 28.6%; in the assay with NCI-H460 lung it was 12.7%; in the assay on HOP-92 NSCLC, 139%. In addition, the growth with A549/ATCC NSCLC was 21.6%; with 786-0 renal it was 36.6%; in the assay on COLO 205 colon it was -44.4% (active); in the assay on DU-145 prostate, 21.8%; in the assay with K-562 leukemia it was 6.5% (active); in the assay with MALME-3M melanoma, 63.3%. Moreover, the growth with MDA-MB-231 breast is 42.1%; in the assay with RXF 393 renal it was -13.9% (active); in the assay on SF-268 CNS, 60.9%; with SF-295 CNS, 9.08% (active); with SF-539 CNS it was -14.2% (active); in the assay with UACC-257 melanoma it was 62.3%. Moreover, the growth in the assay on M14 melanoma is 13.4%.
Take `[N-]=[N+]=NCc1cccc(/C(O)=C/C(=O)C(=O)O)c1`: the growth in the assay with NCI-H23 lung is 85.4%; in the assay with NCI-H226 lung, 86.1%; in the assay with NCI-H322M lung it was 93.8%; with HOP-62 NSCLC, 94.5%; with NCI-H460 lung, 104%; in the assay with HOP-92 NSCLC, 92.7%. Moreover, the growth in the assay with A549/ATCC NSCLC was 93.6%; in the assay on 786-0 renal it was 97.3%; in the assay on COLO 205 colon it was 99.6%; with DU-145 prostate, 92.1%; in the assay with K-562 leukemia it was 110%; with MALME-3M melanoma, 91.5%. In addition, the growth in the assay with MDA-MB-231 breast is 88.4%; in the assay with RXF 393 renal, 24.6%; in the assay on SF-268 CNS, 91.5%; in the assay on SF-295 CNS it was 143%; with SF-539 CNS, 100%; in the assay with UACC-257 melanoma, 100%. Also, in the assay with M14 melanoma, the growth was 118%.
On to `c1ccc(COc2ccc(Nc3ncnc4c3cnn4-c3ccccc3)cc2)cc1`, for which the growth is 109% with NCI-H23 lung; 103% in the assay on NCI-H226 lung; 84.1% with NCI-H322M lung; 104% in the assay with HOP-62 NSCLC; 93.7% in the assay on NCI-H460 lung; 98.8% in the assay on HOP-92 NSCLC. The growth with A549/ATCC NSCLC was 104%; with 786-0 renal it was 100%; in the assay with COLO 205 colon, 107%; in the assay on DU-145 prostate, 104%; in the assay with K-562 leukemia, 90.3%; in the assay with MALME-3M melanoma it was 92.8%. For the same molecule, the growth with MDA-MB-231 breast was 101%; in the assay on RXF 393 renal it was 102%; with SF-268 CNS it was 108%; in the assay on SF-295 CNS, 107%; in the assay on SF-539 CNS, 99.6%; with UACC-257 melanoma, 121%. Moreover, the growth in the assay on M14 melanoma is 101%.
